Our source for the cell viability values is the supplement of paper PMC8866396.

± gives the standard deviation of the averaged measurements.

This test deals with IL-6-GFP PC-9. The experiment in a line: cell viability (CCK-8 OD) relative to DMSO control (fraction of control); higher = more viable cells. To be noted: compound concentration: 10 uM; treatment time: 48 h. The essentials: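 PC-9 and PC-9GR lung cancer cells expressing lentiviral IL-6-GFP were plated at 3000 cells/well in 96-well plates and treated for 48 h with each library compound at a final 10 μM. Viability was determined by CCK-8 absorbance as a ratio of each well's optical density to the vehicle control well.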
`COC(=O)CC(O)(CCCC(C)(C)O)C(=O)OC1C(OC)=CC23CCCN2CCc2cc4c(cc2C13)OCO4` (configuration not stated) [Homoharringtonine] gave a cell viability of 0.358 ± 0.042. The value for `O=C(O)c1ccccc1OP(=O)(O)O` [Fosfosal] was 1.01 ± 0.21; that for `CC#CCn1c(N2CCCC(N)C2)nc2c1c(=O)n(Cc1nc(C)c3ccccc3n1)c(=O)n2C` (configuration not stated) [Linagliptin] was 0.883 ± 0.22; that for `CC1CC2C3CC(F)C4=CC(=O)C=CC4(C)C3(F)C(O)CC2(C)C1(OC(=O)c1ccco1)C(=O)SCF` (configuration not stated) [fluticasone furoate] was 0.961 ± 0.27. The value for `CC(=O)OCC(=O)C1(O)C(C)CC2C3CCC4=CC(=O)C=CC4(C)C3(F)C(O)CC21C` (configuration not stated) [Dexamethasone Acetate] was 0.945 ± 0.21; that for `Oc1ccc(/C=C/c2cc(O)cc(O)c2)cc1` [Resveratrol] was 1.37 ± 0.064; that for `Nc1nnc(-c2cccc(Cl)c2Cl)c(N)n1` [Lamotrigine] was 1.05 ± 0.16. For `OCC1OC(c2ccc(F)c(Cc3cc4ccccc4s3)c2)C(O)C(O)C1O` (configuration not stated) [Ipragliflozin (ASP1941)], the cell viability is 1.06 ± 0.12. `Cc1cnc(Nc2ccc(OCCN3CCCC3)cc2)nc1Nc1cccc(S(=O)(=O)NC(C)(C)C)c1` came in with a cell viability of 0.3 ± 0.12. The value for `Cc1ccc(Nc2nccc(N(C)c3ccc4c(C)n(C)nc4c3)n2)cc1S(N)(=O)=O` [Pazopanib] was 0.725 ± 0.062; that for `CCOC(=O)c1ccc(C#Cc2ccc3c(c2)C(C)(C)CCS3)nc1` [Tazarotene] was 1.15 ± 0.041. The value for `CCC(C)C(=O)OC1CC(O)C=C2C=CC(C)C(CCC(O)CC(O)CC(=O)[O-])C21.[Na+]` (configuration not stated) [Pravastatin sodium] was 1.17 ± 0.016.
